Where “and” joins values, the source holds several entries; their conditions need not be identical. Equal entries are not always repeated. The campaign covered roughly 5,500 compounds. About 2,000 (36%) were called active. Inconclusive results (about 18%) are left out. Cut-off read from the data, not from the text of the source: active = normalized growth mostly below about 0.91 (no sharp cut-off); inconclusive = no clear call, values can overlap the other calls; inactive = mostly above about 0.92. The list shows a part of the results.
Assay: chemical genetic growth profiling, strain panel (AID 1159580);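 note: tested at 20 µM; growth read once vehicle control cultures reached saturation at 30 °C; 1 = growth at the plate median or of vehicle wells; lower values mean less growth of the strain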
Conditions: S. cerevisiae deletion strains, growth OD

Measured: normalized growth

CN(C)CC[C@H](c1ccc(Cl)cc1)c1ccccn1
inactive: locus YAL013W, strain DEP1, hits give low values 0.997 | locus YAL021C, strain ccr4, hits give low values 0.99 | locus YAL026C, strain drs2, hits give low values 1.01 | locus YAL030W, strain snc1, hits give low values 1 | locus YBL061C, strain skt5, hits give low values 1.01 | locus YBR009C, strain hhf1, hits give low values 1.01 | locus YBR021W, strain FUR4, hits give low values 0.995 | locus YBR023C, strain chs3, hits give low values 0.996 | locus YBR171W, strain sec66, hits give low values 0.998 | locus YBR229C, strain ROT2, hits give low values 1 | locus YBR231C, strain swc5, hits give low values 0.989 | locus YBR279W, strain paf1, hits give low values 1.01 | locus YCL011C, strain gbp2, hits give low values 0.993 | locus YCL016C, strain dcc1, hits give low values 1.02 | locus YCL029C, strain bik1, hits give low values 1 | locus YCL061C, strain MRC1, hits give low values 1 | locus YCL069W, strain vba3, hits give low values 1 | locus YCR088W, strain abp1, hits give low values 0.989 | locus YDL005C, strain med2, hits give low values 0.992 | locus YDL035C, strain GPR1, hits give low values 1.02 | locus YDL040C, strain nat1, hits give low values 1.01 | locus YDL074C, strain BRE1, hits give low values 1.01 | locus YDL101C, strain DUN1, hits give low values 0.998 | locus YDL134C, strain PPH21, hits give low values 0.996 | locus YDL185W, strain tfp1, hits give low values 0.985 | locus YDL192W, strain arf1, hits give low values 1 | locus YDR001C, strain nth1, hits give low values 0.999 | locus YDR069C, strain doa4, hits give low values 1.01 | locus YDR101C, strain arx1, hits give low values 0.998 | locus YDR137W, strain rgp1, hits give low values 1.03 | locus YDR150W, strain NUM1, hits give low values 1.01 | locus YDR159W, strain sac3, hits give low values 1 | locus YDR162C, strain NBP2, hits give low values 1.01 | locus YDR195W, strain ref2 1.01 | locus YDR297W, strain sur2, hits give low values 1.01 | locus YDR318W, strain mcm21, hits give low values 0.985 | locus YDR334W, strain swr1, hits give low values 1 | locus YDR335W, strain msn5, hits give low values 1 | locus YDR388W, hits give low values 0.991 | locus YDR392W, strain spt3, hits give low values 1.01 | locus YDR502C, strain sam2, hits give low values 1.01 | locus YEL003W, strain gim4, hits give low values 1.01 | locus YEL037C, strain rad23, hits give low values 0.992 | locus YEL061C, strain CIN8 (second series), hits give low values 1 | locus YEL061C, strain CIN8, hits give low values 1 | locus YER015W, strain faa2, hits give low values 1.01 | locus YER016W, strain bim1, hits give low values 0.99 | locus YER110C, hits give low values 0.98 | locus YER111C, strain swi4, hits give low values 0.994 | locus YER155C, strain BEM2 (second series), hits give low values 1.01 | locus YER155C, strain BEM2, hits give low values 1 | locus YER167W, strain BCK2, hits give low values 1.01 | locus YFR010W, strain ubp6, hits give low values 0.991 | locus YGL078C, strain dbp3, hits give low values 1 | locus YGL086W, strain mad1, hits give low values 1.01 | locus YGL167C, strain pmr1, hits give low values 0.985 | locus YGL173C, strain kem1, hits give low values 0.998 | locus YGL227W, strain vid30, hits give low values 1.01 | locus YGL240W, strain doc1, hits give low values 1.01 | locus YGL248W, strain PDE1, hits give low values 0.997 | locus YGL253W, strain hxk2, hits give low values 1.01 | locus YGR078C, strain PAC10, hits give low values 1.01 | locus YGR135W, strain pre9, hits give low values 1 | locus YGR229C, strain SMI1, hits give low values 1.01 | locus YGR252W, strain gcn5, hits give low values 0.959 | locus YHR013C, strain ard1, hits give low values 1.01 | locus YHR027C, strain rpn1, hits give low values 0.998 | locus YHR030C, strain SLT2, hits give low values 1 and 0.993 | locus YHR079C, strain IRE1 (second series), hits give low values 0.993 | locus YHR079C, strain IRE1, hits give low values 1 | locus YHR094C, strain hxt1, hits give low values 0.99 | locus YHR129C, strain ARP1, hits give low values 0.999 | locus YHR142W, strain chs7, hits give low values 1.02 | locus YHR200W, strain rpn10, hits give low values 0.992 | locus YIL066C, strain RNR3, hits give low values 1.01 | locus YIL073C, strain SPO22, hits give low values 0.992 | locus YIL125W, strain kgd1, hits give low values 0.999 | locus YIR030C, strain dcg1, hits give low values 0.991 | locus YJL092W, strain hpr5, hits give low values 1.01 | locus YJL095W, strain BCK1 (second series), hits give low values 0.997 | locus YJL095W, strain BCK1, hits give low values 1 | locus YJL115W, strain asf1, hits give low values 1.01 | locus YJL129C, strain trk1, hits give low values 1.01 | locus YJL134W, strain LCB3, hits give low values 1.01 | locus YJL154C, strain vps35, hits give low values 1.01 | locus YJL164C, strain tpk1, hits give low values 0.992 | locus YJL166W, strain qcr8, hits give low values 0.985 | locus YJL168C, strain set2, hits give low values 0.993 | locus YJL187C, strain SWE1 (second series), hits give low values 1.01 | locus YJL187C, strain SWE1, hits give low values 1.01 | locus YJR043C, strain POL32, hits give low values 0.984 | locus YJR066W, strain TOR1, hits give low values 0.993

Reference: PubChem BioAssay AID1159580 (chemical genetic matrix, 2015)
